This is part of a sample that, as a whole, favours compounds with a hit. Of some 83,000 tested, about 20% had one in any assay.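 A percent growth of 40 corresponds to 60% growth inhibition; 0 means no net growth; -100 means all cells died. Active threshold: below 10.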 Unmarked numbers belong to inactive results. Active and inactive are the calls of the source.

Assay in all cases: NCI-60 one-dose screen, 48 h (100 = growth as untreated, 0 = no growth, -100 = all killed)
The subject of one assay is DU-145 prostate. Particulars: 10 µM unless noted.
The next assay relates to MALME-3M melanoma. The note with it: 10 µM unless noted.
The next assay deals with MDA-MB-231 breast. Particulars: 10 µM unless noted.
In a further assay the test system is RXF 393 renal. The note with it: 10 µM unless noted.
The subject of the next assay is SF-268 CNS. Particulars: 10 µM unless noted.
The subject of a further assay is SF-295 CNS. Particulars: 10 µM unless noted.
A further assay has as its system SF-539 CNS. Particulars: 10 µM unless noted.
The next assay relates to UACC-257 melanoma. Particulars: 10 µM unless noted.
The next assay relates to M14 melanoma. Particulars: 10 µM unless noted.
The subject of another assay is HCT-15 colon. The note with it: 10 µM unless noted.
The subject of another assay is HT29 colon. Particulars: 10 µM unless noted.
A further assay relates to SNB-75 CNS. Particulars: 10 µM unless noted.
For a further assay, the system named is SNB-19 CNS. The note with it: 10 µM unless noted.
The next assay deals with U251 CNS. The note with it: 10 µM unless noted.
For the next assay, the system named is PC-3 prostate. The note with it: 10 µM unless noted.
A further assay has as its system UACC-62 melanoma. The note with it: 10 µM unless noted.
The test system of the next assay is LOX IMVI melanoma. The note with it: 10 µM.
The next assay relates to SK-MEL-28 melanoma. The note with it: 10 µM unless noted.
A further assay has as its system K-562 leukemia. Particulars: 10 µM unless noted.
A further assay relates to SK-MEL-5 melanoma. The note with it: 10 µM unless noted.

For the compound `Cc1cc(C)n(-c2ccc3nnc(-c4ccccc4)n3n2)n1`, the growth in the assay on DU-145 prostate is 92.2%; in the assay with MALME-3M melanoma, 108%; with MDA-MB-231 breast it was 117%; in the assay on RXF 393 renal, 90.6%; with SF-268 CNS, 89.6%; in the assay on SF-295 CNS, 103%. The growth with SF-539 CNS was 102%; with UACC-257 melanoma, 135%; with M14 melanoma it was 129%; in the assay on HCT-15 colon, 86.4%; with HT29 colon it was 115%; with SNB-75 CNS it was 94.4%. The growth with SNB-19 CNS was 98.3%; with U251 CNS, 102%; in the assay on PC-3 prostate it was 104%; in the assay with UACC-62 melanoma, 99.9%; with LOX IMVI melanoma, 77.3%; in the assay on SK-MEL-28 melanoma, 122%.

For `O=C(Nc1ccc(C(F)(F)F)cc1)Nc1ccc2oc(=O)ccc2c1`, the growth in the assay with DU-145 prostate was 27.9%; in the assay on MALME-3M melanoma it was -1.86% (active); in the assay on MDA-MB-231 breast it was 14.6%; with RXF 393 renal it was 56.5%; in the assay with SF-268 CNS it was 50.9%; in the assay with SF-295 CNS it was -7.66% (active). Besides, the growth in the assay on SF-539 CNS was 32.2%; with UACC-257 melanoma it was 0.986% (active); in the assay on M14 melanoma, 16.3%; in the assay on HCT-15 colon, 10.1%; with HT29 colon it was 9.84% (active); in the assay on SNB-75 CNS, 44.1%. Moreover, the growth in the assay on SNB-19 CNS is 29.5%; in the assay on U251 CNS, -0.283% (active); in the assay with PC-3 prostate it was 13.6%; in the assay with UACC-62 melanoma, 28%; in the assay on LOX IMVI melanoma, -83.8% (active); in the assay with SK-MEL-28 melanoma, 37.6%.

For `CC(=O)Oc1ccccc1C(=O)[Se]CC(=O)Nc1cccc(C(F)(F)F)c1`, the growth was 8.88% (active) with DU-145 prostate; 18.6% in the assay with K-562 leukemia; -92.8% (active) in the assay on MALME-3M melanoma; -25.5% (active) with RXF 393 renal; 2.38% (active) in the assay with SF-268 CNS; -76.8% (active) with SF-295 CNS. For the same compound, the growth is -90.1% (active) with SF-539 CNS; -24.2% (active) in the assay with UACC-257 melanoma; -37.4% (active) in the assay with M14 melanoma; -79.8% (active) in the assay on HCT-15 colon; -38.7% (active) in the assay on HT29 colon; -39.2% (active) in the assay with SNB-75 CNS. For the same compound, the growth is -78.5% (active) in the assay with SNB-19 CNS; -48.3% (active) with U251 CNS; 24.9% with PC-3 prostate; -86.4% (active) in the assay on SK-MEL-5 melanoma; -56.7% (active) in the assay with UACC-62 melanoma; -58.8% (active) in the assay with SK-MEL-28 melanoma.

In the case of `CC(C)c1ccc2c(N)c(C(=O)Nc3ccc(C(F)(F)F)cn3)sc2n1`, the growth with DU-145 prostate is 63.8%; in the assay on K-562 leukemia it was 33.1%; in the assay with MALME-3M melanoma, 63%; with RXF 393 renal, 74.5%; in the assay on SF-268 CNS, 91.8%; in the assay on SF-295 CNS, 34.3%. The growth in the assay with SF-539 CNS was 88%; with UACC-257 melanoma it was 60%; in the assay on M14 melanoma, 50.5%; in the assay on HCT-15 colon, 58.7%; in the assay on SNB-75 CNS it was 78.6%; in the assay with SNB-19 CNS it was 71.5%. The growth was 62.9% with U251 CNS; 44.7% in the assay with PC-3 prostate; 5.02% (active) with SK-MEL-5 melanoma; 69.7% with UACC-62 melanoma; 77.3% in the assay with SK-MEL-28 melanoma.

These data come from PubChem BioAssay (NCI).
